This note sets out measurements from PubChem BioAssay (Tox21).

Assay [1] is described as follows: qHTS assay to identify small molecule antagonists of the sonic hedgehog signaling (Shh) pathway (AID 1259369; calls by dose curve; note: nearly all actives have a fitted effect of over 45% in size; note: potency is the fitted concentration of half-maximal effect). In short, it runs like this: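 NIH/3T3 stable Gli1-Luc clone, 2,000 cells/well, 4hr settle; cpd + conditioned medium 24hr; Luc reagent 30min RT; luminescence.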
A general note: In qHTS, concentration-response curves come from the screen itself.

Assay [2] concerns the target Estrogen receptor beta (Homo sapiens) (UniProt Q92731). The assay is described as follows: qHTS assay to identify small molecule agonists of the estrogen receptor beta (ER-beta) signaling pathway (AID 1259377; active = well fitted activation curve with a large enough effect in the signal ratio in the repeat runs, not every such curve was filed as active; the % refers to the signal ratio). In short, it runs like this:
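Screening used GripTite ER-beta-UAS-bla cells held in 2% charcoal-stripped FBS medium. After overnight (16 hr) compound incubation at 37C, beta-lactamase activity was detected with a FRET substrate by fluorescence.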

Assay [3] has the same target. The assay is described as follows: qHTS assay to identify small molecule antagonists of the estrogen receptor beta (ER-beta) signaling pathway (AID 1259378; active = well fitted inhibition curve with a large enough effect in the signal ratio in the repeat runs, not every such curve was filed as active; the % refers to the signal ratio). In short, it runs like this: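 ER-beta-UAS-bla HEK293T cells in 2% charcoal-stripped FBS medium treated with compound plus 1nM final 17-beta-estradiol for 16 hr at 37C. Beta-lactamase reporter read by FRET substrate fluorescence after 2 hours at room temperature.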

Assay [4] can be described thus: qHTS assay to identify small molecule agonists of the androgen receptor (AR) signaling pathway in the presence of an antagonist - cell viability counter screen (AID 1259379).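 Note: MDA-kb2 human breast cancer cells carrying an MMTV luciferase reporter; series mostly up to about 92 µM; nearly all actives have a fitted effect of over 25% in size.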 In short, it runs like this:
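MDA-kb2 viability measured by CellTiter-Fluor fluorescence in the same wells as the luciferase signal; nilutamide 3.0uM final; 15-point compound titration; 16 hr at 37C.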

A short description of assay [5]: qHTS assay to identify small molecule agonists of the estrogen receptor beta (ER-beta) signaling pathway - cell viability counter screen (AID 1259380). Note: nearly all actives have a fitted effect of over 30% in size. In short, it runs like this:
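Measured: luminescence from CellTiter-Glo after 30 min at room temperature, added to wells already read for the LiveBLAzer FRET reporter (2 hr substrate); ER-beta-UAS-bla HEK293T cells had 16 hr compound treatment at 37C, 5% CO2.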

The nature of assay [6]: qHTS assay to identify small molecule antagonists of the estrogen receptor beta (ER-beta) signaling pathway - cell viability counter screen (AID 1259382). Note: series mostly up to about 92 µM; nearly all actives have a fitted effect of over 55% in size. In short, it runs like this: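 Readout: luminescence, CellTiter-Glo, same wells as bla assay. System: ER-beta-UAS-bla GripTite HEK293T, 2% charcoal-stripped FBS. Exposure: compounds plus 1nM 17-beta-estradiol, 16 hr, 37C.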

A short description of assay [7]: qHTS assay to identify small molecule agonists or antagonists of the thyroid stimulating hormone receptor (TSHR) signaling pathway - wild type cell line counter screen (AID 1259384; calls by dose curve). In short, it runs like this: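 Wild-type Hek293 cells, 800/well, 18 h at 37C, then compound with Ro20-1724 for 30 min RT. cAMP by HTRF (cAMP-d2/anti-cAMP cryptate), 1 h RT, fluorescence read. 15 concentrations, triplicates.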

Assay [8] concerns the target Thyrotropin receptor (Homo sapiens) (UniProt P16473). Kind of assay: qHTS assay to identify small molecule antagonists of the thyroid stimulating hormone receptor (TSHR) signaling pathway (AID 1259385; calls by dose curve; note: nearly all actives have a fitted effect of over 20% in size). In short, it runs like this: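 TSHR-HEK293 cells (800/well) plated 18 h, then compounds with Ro20-1724 and TSH at 1.5 ng/mL final, 30 min at room temperature. cAMP quantified by HTRF (cAMP-d2/anti-cAMP-cryptate, 1 h); 15 concentrations in triplicate.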

Assay [9] in a line: qHTS assay to identify small molecule agonists of the estrogen receptor alpha (ER-alpha) signaling pathway in the presence of an antagonist - cell viability counter screen (AID 1259386).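 Note: series mostly up to about 92 µM; cells exposed to compounds for 22 h at 37 °C before the viability read; nearly all actives have a fitted effect of over 30% in size.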 In short, it runs like this: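 The test measures whether compounds kill ER-alpha reporter cells (VM7Luc4E2) under antagonist co-treatment (ICI-182,780, 10.0nM). Fluorescence from CellTiter-Fluor is read after a 22hr exposure.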

Assay [10] has as its target Progesterone receptor (Homo sapiens) (UniProt P06401). The assay is described as follows: qHTS assay to identify small molecule agonists of the progesterone receptor (PR) signaling pathway (AID 1346784; calls by dose curve; note: nearly all actives have a fitted effect of over 30% in size). In short, it runs like this: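 Seed PR-UAS-bla HEK 293T cells (2% charcoal-stripped FBS), incubate 6 hr at 37C; add compounds in DMSO, 16 hr at 37C; add LiveBLAzer B/G substrate, 2 hr RT; read fluorescence intensity.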

Assay [11] shares this target. The assay is described as follows: qHTS assay to identify small molecule antagonists of the progesterone receptor (PR) signaling pathway (AID 1346795; active = well fitted inhibition curve with a large enough effect in the signal ratio in the repeat runs, not every such curve was filed as active; the % refers to the signal ratio). In short, it runs like this: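 Screening used a GripTite HEK293T line with PR-responsive UAS-beta-lactamase. Cells were challenged with compound in the presence of 1 nM R5020 final for 16 hr at 37C; B/G FRET substrate, 2 hr room temperature, fluorescence.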

The nature of assay [12]: qHTS assay to identify small molecule antagonists of the progesterone receptor (PR) signaling pathway - cell viability counter screen (AID 1346798). Note: series mostly up to about 92 µM; nearly all actives have a fitted effect of over 50% in size. In short, it runs like this:
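Measures cytotoxicity in parallel with the PR antagonist reporter read: HEK293T PR-UAS-bla cells get compound and R5020 for 16 hr, and remaining viable cells are quantified by CellTiter-Glo luminescence.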

The nature of assay [13]: qHTS assay to identify small molecule agonists of the progesterone receptor (PR) signaling pathway - cell viability counter screen (AID 1346799; calls by dose curve; note: nearly all actives have a fitted effect of over 45% in size). In short, it runs like this:
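Using the same plates as the PR reporter screen, HEK293T PR-UAS-bla cells received compounds for 16 hr at 37C and were then lysed with CellTiter-Glo; luminescence was read 30 min later at room temperature.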

The nature of assay [14]: qHTS assay to identify small molecule agonists of the TGF-beta/Smad signaling pathway - cell viability counter screen (AID 1346829). Note: top concentration of the series differs between compounds; nearly all actives have a fitted effect of over 45% in size. In short, it runs like this:
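Luminescence from CellTiter-Glo, read after a 30 min room-temperature incubation, gives cell viability of SBE-bla HEK 293T cells treated 5 hr with compounds at 37 C.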

A short description of assay [15]: qHTS assay to identify small molecule agonists of the TGF-beta/Smad signaling pathway (AID 1346859; active = well fitted activation curve with a large enough effect in the signal ratio in the repeat runs, not every such curve was filed as active; the % refers to the signal ratio; note: potency is the fitted concentration of half-maximal effect; for activation: series mostly up to about 77 µM). In short, it runs like this: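 Beta-lactamase reporter activity downstream of Smad binding elements was measured in stably transfected HEK 293T cells; compounds were incubated for 5 hr, substrate for 2 hr at room temperature.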
Assay [16] concerns the target Thyrotropin-releasing hormone receptor (Homo sapiens) (UniProt P34981). Kind of assay: qHTS assay to identify small molecule antagonists of the thyrotropin-releasing hormone receptor (TRHR) signaling pathway (AID 1346877; active = well fitted inhibition curve with a large enough effect in the repeat runs, not every such curve was filed as active; note: series mostly up to about 51 µM). In short, it runs like this: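 Overnight-plated (18 h, 37 °C) HEK293 cells expressing TRHR were dye-loaded 2 h, treated with compound, then stimulated with TRH at 1 nM final. Fluorescence intensity was captured every second for 3 min.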

For assay [17], the target named is Estrogen receptor (Homo sapiens) (UniProt P03372). The assay is described as follows: qHTS assay to identify small molecule agonists of the estrogen receptor alpha (ER-alpha) signaling pathway in the presence of an antagonist (AID 1259383; calls by dose curve; note: top concentration of the series differs between compounds; nearly all actives have a fitted effect of over 15% in size). In short, it runs like this: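 Quantitative HTS confirmation: compounds titrated at 15 concentrations onto estrogen-deprived VM7Luc4E2 cells carrying a four-ERE luciferase construct, with ICI-182,780 present at 10.0nM final. Signal is luminescence after 22hr exposure.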
Chain of Estrogen receptor (Homo sapiens) (P03372 whole entry, looked up): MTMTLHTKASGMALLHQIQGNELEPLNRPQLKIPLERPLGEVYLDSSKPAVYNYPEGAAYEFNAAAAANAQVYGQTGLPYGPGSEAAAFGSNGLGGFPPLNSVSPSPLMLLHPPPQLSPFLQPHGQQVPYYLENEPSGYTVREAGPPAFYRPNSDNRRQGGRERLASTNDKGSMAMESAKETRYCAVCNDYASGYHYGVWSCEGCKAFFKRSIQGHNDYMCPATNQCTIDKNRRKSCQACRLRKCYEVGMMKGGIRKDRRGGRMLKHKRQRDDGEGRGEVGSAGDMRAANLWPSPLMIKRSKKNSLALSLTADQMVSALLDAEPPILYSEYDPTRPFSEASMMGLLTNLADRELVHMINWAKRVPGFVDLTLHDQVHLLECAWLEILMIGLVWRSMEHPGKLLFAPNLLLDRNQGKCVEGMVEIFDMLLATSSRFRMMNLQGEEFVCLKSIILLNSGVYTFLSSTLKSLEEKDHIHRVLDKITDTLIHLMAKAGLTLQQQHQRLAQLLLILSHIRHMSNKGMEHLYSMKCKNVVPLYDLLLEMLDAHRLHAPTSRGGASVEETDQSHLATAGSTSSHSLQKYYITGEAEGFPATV

Assay [18] can be described thus: qHTS assay to identify small molecule antagonists of the TGF-beta/Smad signaling pathway - cell viability counter screen (AID 1346824). Note: nearly all actives have a fitted effect of over 50% in size. In short, it runs like this:
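SBE-bla HEK 293T cells, incubated overnight, then compound plus 0.25 ng/mL TGF-beta1 (stock added) for 5 hr at 37 C. Viability was read in the same wells by CellTiter-Glo luminescence after 30 min at room temperature.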

Assay [19] deals with Thyrotropin-releasing hormone receptor (Homo sapiens) (UniProt P34981). Kind of assay: qHTS assay to identify small molecule agonists of the thyrotropin-releasing hormone receptor (TRHR) signaling pathway (AID 1346891; calls by dose curve;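 note: HEK293 cells expressing TRHR with calcium dye readout; series mostly up to about 58 µM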). In short, it runs like this: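 Overnight-plated (18 h, 37 °C, 5% CO2) TRHR-Hek293 cells; 2 h calcium dye at 37 °C; compound in DMSO; 3-min kinetic fluorescence read.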
Chain of Thyrotropin-releasing hormone receptor (Homo sapiens) (P34981 whole entry, looked up): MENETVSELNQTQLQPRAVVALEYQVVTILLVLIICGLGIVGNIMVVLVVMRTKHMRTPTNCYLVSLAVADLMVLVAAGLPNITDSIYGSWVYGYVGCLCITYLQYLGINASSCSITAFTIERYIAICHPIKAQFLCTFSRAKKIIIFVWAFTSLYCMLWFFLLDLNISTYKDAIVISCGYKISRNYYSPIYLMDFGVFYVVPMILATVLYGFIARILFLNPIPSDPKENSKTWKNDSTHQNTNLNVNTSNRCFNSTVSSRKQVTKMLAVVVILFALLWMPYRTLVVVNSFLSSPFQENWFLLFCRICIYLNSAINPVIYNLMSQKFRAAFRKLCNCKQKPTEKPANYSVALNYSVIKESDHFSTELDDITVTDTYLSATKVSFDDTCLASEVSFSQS

Results filed as inconclusive are left out. Some compounds were tested as several samples or in several runs, with calls that do not always agree. Activity calls are given as the source filed them. Unless noted, calls come from the whole dose curve; as a rule, active = well fitted curve in the direction sought with a large enough effect in the repeat runs; inconclusive = weak or mixed curves; inactive = no such curve, though single readings can be large; an effect the other way counts as inactive or inconclusive.

Chain of Progesterone receptor (Homo sapiens) (P06401 whole entry, looked up): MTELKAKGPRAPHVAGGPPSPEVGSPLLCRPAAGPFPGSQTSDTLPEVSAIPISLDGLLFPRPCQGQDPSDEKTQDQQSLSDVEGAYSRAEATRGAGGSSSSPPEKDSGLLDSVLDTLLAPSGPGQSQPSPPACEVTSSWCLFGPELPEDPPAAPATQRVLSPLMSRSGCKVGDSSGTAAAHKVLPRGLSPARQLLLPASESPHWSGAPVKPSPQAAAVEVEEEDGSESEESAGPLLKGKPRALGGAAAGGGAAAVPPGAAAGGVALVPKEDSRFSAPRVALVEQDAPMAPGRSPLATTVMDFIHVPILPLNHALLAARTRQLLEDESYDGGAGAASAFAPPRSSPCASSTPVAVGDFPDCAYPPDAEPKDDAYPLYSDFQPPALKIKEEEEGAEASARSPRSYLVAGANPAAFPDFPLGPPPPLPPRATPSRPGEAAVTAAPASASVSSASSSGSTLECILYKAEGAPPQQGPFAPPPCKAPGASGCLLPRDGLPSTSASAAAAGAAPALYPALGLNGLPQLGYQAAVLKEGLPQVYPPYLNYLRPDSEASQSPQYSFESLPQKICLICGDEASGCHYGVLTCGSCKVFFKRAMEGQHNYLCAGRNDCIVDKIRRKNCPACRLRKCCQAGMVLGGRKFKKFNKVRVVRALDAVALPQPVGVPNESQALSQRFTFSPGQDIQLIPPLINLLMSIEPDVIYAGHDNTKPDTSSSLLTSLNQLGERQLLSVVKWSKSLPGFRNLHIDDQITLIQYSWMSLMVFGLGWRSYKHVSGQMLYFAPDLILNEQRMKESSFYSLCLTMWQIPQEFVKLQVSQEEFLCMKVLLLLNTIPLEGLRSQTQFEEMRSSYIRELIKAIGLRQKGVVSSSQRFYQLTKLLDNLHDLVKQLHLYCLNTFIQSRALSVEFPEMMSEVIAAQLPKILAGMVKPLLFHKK
Chain of Estrogen receptor beta (Homo sapiens) (Q92731 whole entry, looked up): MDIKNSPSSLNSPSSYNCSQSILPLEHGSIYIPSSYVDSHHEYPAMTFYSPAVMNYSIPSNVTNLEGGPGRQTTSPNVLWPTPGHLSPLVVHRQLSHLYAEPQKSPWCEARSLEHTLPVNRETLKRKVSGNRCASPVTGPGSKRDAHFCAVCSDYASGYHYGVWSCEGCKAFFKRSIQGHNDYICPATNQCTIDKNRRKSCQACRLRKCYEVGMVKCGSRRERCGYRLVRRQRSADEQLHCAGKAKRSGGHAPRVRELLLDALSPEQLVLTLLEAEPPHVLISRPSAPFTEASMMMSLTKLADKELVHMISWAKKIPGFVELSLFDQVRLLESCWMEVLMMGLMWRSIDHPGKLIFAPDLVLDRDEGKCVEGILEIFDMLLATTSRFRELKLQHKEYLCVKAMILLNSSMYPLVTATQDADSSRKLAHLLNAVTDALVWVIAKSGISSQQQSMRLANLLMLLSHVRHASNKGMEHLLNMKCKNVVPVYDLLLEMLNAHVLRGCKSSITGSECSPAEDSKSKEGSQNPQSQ
Chain of Thyrotropin receptor (Homo sapiens) (P16473 whole entry, looked up): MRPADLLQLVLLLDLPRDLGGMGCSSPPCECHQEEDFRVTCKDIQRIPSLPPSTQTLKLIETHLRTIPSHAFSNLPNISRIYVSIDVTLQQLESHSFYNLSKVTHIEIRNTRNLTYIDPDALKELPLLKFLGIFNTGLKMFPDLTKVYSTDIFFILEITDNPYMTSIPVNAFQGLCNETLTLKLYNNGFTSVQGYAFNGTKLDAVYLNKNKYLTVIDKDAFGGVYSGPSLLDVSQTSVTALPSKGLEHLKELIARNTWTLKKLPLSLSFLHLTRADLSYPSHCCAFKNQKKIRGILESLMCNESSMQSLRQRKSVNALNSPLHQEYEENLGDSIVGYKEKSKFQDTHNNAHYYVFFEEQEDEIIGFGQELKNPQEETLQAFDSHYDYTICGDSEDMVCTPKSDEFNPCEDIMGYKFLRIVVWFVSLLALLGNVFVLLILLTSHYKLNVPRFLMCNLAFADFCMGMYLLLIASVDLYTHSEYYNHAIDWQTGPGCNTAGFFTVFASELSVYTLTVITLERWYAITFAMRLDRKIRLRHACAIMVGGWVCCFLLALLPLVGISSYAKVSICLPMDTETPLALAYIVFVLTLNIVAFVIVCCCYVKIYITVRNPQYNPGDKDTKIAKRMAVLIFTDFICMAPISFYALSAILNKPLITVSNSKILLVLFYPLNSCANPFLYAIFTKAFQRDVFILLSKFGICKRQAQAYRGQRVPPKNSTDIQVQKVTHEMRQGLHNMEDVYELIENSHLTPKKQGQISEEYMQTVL

For `CN(C)c1ccccc1`, the Potency entry in assay [1], in [2], in assay [3], in assay [4], in assay [5] and in assay [6] was “inactive” each time. Also, the Potency entry in [7], in [8], in assay [9], in assay [10], in assay [11] and in assay [12] was “inactive” throughout. Further, the Potency result in [13], in [14], in [15] and in assay [16] was “inactive” in each case.

Turning to `Oc1ccc(Cl)cc1Cl`, the Potency result in [1], in [2], in assay [3], in assay [4], in assay [5] and in assay [6] was “inactive” throughout. Moreover, the Potency entry in assay [17], in [9], in assay [10], in [11], in assay [12] and in [13] was “inactive” each time. The Potency entry in assay [18], in [14] and in [16] was “inactive” throughout. In [15], the Potency was 48.6 µM (active) and inactive.

In the case of `COc1ccc(C=O)cc1OC`, the Potency in assay [1] is 24.6 µM (active). The Potency result in assay [2], in assay [3], in [4], in assay [5], in assay [6] and in assay [17] was “inactive” throughout. In addition, the Potency result in assay [9], in assay [10], in assay [13], in assay [14] and in assay [16] was “inactive” in each case.

For the molecule `Nc1ccc2ccccc2c1`, the Potency entry in assay [1], in assay [3], in assay [4], in assay [5], in [6] and in [17] was “inactive” throughout. Further, the Potency entry in assay [9], in assay [10], in assay [11], in [12], in assay [13] and in assay [14] was “inactive” throughout. Besides, in [16], the Potency result was “inactive”. The call in assay [19] was inactive.

Take `CCNCC`: the Potency result in assay [1], in assay [2], in assay [3], in assay [4], in assay [5] and in assay [6] was “inactive” each time. The Potency result in assay [7], in [8], in assay [9], in assay [10], in assay [11] and in assay [12] was “inactive” throughout. The Potency entry in assay [13], in assay [14], in assay [15] and in [16] was “inactive” in each case.

With `COP(=O)(NC(C)=O)SC` (centres undefined), the Potency in assay [1] is 27.3 µM (active) and inactive. Besides, the Potency result in [2], in assay [3], in assay [4], in assay [5], in [6] and in [9] was “inactive” each time. The Potency entry in [10], in assay [11], in assay [12], in [13], in [14] and in [15] was “inactive” throughout. For the same molecule, in assay [16], the Potency entry is “inactive”.

As for `COc1ccc(CO)cc1`, the Potency entry in assay [1], in [2], in assay [3], in assay [4], in assay [5] and in assay [6] was “inactive” in each case. Further, the Potency result in assay [7], in assay [8], in assay [9], in assay [10], in assay [11] and in assay [12] was “inactive” in each case. For the same molecule, the Potency entry in assay [13], in [14] and in assay [16] was “inactive” in each case. For the same molecule, the result in assay [19] was inactive.

Consider `CS(=O)(=O)NC(=O)c1cc(Oc2ccc(C(F)(F)F)cc2Cl)ccc1[N+](=O)[O-]`, for which the Potency entry in [1], in [2], in [4], in assay [5], in assay [6] and in assay [7] was “inactive” throughout. In addition, the Potency entry in [8], in [9], in assay [10], in assay [11], in assay [12] and in assay [13] was “inactive” in each case. Further, the Potency entry in assay [18], in assay [14] and in assay [15] was “inactive” throughout.
